# TDP1 cell CPT: growth inhibition of DT40 Tdp1-/-;hTDP1 cells with camptothecin (screen for TDP1 inhibitors); chicken DT40 Tdp1-/-;hTDP1 cells + 20 nM CPT, ATP luminescence, 48 h; hit rate 12% among 420,000; Potency, µM (top dose mostly 46.2 µM), actives largely listed as inhibitors; note: nearly all actives have a fitted effect of over 55% in size
#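 Cell growth measured by CellTiter-Glo luminescence after a minimum 48 h, 37 C compound exposure with 20 nM CPT in Tdp1-knockout DT40 cells stably expressing hTDP1, seeded 400/well; qHTS titration format.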
# IL1B secr inh: inflammasome signaling inhibition, IL-1 beta readout. hit rate 4.7% among 360,000. activity change, % at 57.5 µM. AID 743279. THP-1 LPS/ATP IL-1B secretion, AlphaLISA, 16 h; stronger effect = lower value; in the data active = activity change below about -50%; inconclusive = mostly about -30% to -49%
#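 THP-1 cells pretreated 1 hr with compounds (up to 57.5 uM final), then stimulated with LPS (250 ng/mL final) plus ATP (1.25 mM final); secreted IL-1B measured by AlphaLISA after 16 hr, decreased signal indicating inhibition.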
# HT1080 IDH1KD tx: toxicity to HT-1080 IDH1 knockdown cells (counter line) | HT-1080 IDH1 knockdown viability, ATP luminescence, 48 h | Potency, µM (series often up to 46.1 µM), hits mostly cytotoxic | hit rate 2% among 360,000
#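 Luminescent ATP read-out (CellTiter-Glo, 10 min at room temperature) after 48 h compound exposure at 37 °C gave viability of IDH1-knockdown HT-1080 cells. Activity was normalised to DMSO and cell-free wells, then fitted as concentration-response curves.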
# HT1080-NT tox: kills 2HG-producing HT-1080-NT fibrosarcoma cells. HT-1080-NT fibrosarcoma viability, CellTiter-Glo ATP luminescence, 48 h. Potency, µM (top dose mostly 46.1 µM), actives largely listed as cytotoxic. hit rate 1.6% among 360,000. AID 686970;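 note: NT is the 2HG producing partner of a matched IDH1 knockdown line; nearly all actives have a fitted effect of over 55% in size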
#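 Fibrosarcoma NT cells, 750 per well in 5% FBS RPMI, were exposed to compound for 48 hours. Viability: CellTiter-Glo luminescence.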
# TDP1 cell noCPT: qHTS for Inhibitors of human tyrosyl-DNA phosphodiesterase 1 (TDP1): qHTS in cells in absence of CPT; DT40 Tdp1-/- hTDP1 cells, no CPT, ATP luminescence, 48 h; Potency, µM (highest dose often 46.2 µM), actives largely listed as inhibitors; hit rate 15% among 420,000; AID 686978, 2013; note: nearly all actives have a fitted effect of over 55% in size
#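 Chicken DT40 Tdp1-/- cells stably complemented with human TDP1 were seeded at 400 cells/well with DMSO in place of 20 nM camptothecin. After compound pinning, cells grew at least 48 hr at 37 °C; viability read by CellTiter-Glo luminescence.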
# A number is an active result; . = inactive; ? = inconclusive; / = no result given; [ ] = remark or other dose. Hits are enriched below; roughly 19% of the tested compounds scored in any of these assays. Unless noted, calls come from the whole dose curve; as a rule, active = well fitted curve in the direction sought with a large enough effect; inconclusive = small, poorly fitted or top-dose-only effect, or another doubt; inactive = no such curve, though single readings can be large; an effect the other way counts as inactive or inconclusive.
SMILES,TDP1 cell CPT,IL1B secr inh,HT1080 IDH1KD tx,HT1080-NT tox,TDP1 cell noCPT
COc1ccccc1CNc1ncc(-c2ccccc2)n1C,26µM,.,.,.,?
c1coc(CNc2c3c(nc4ccccc24)CCC3)c1,16µM,-74,.,.,23µM
CCOCCCn1c(=N)c(C(=O)NCc2ccccc2)cc2c(=O)n3ccccc3nc21,.,/,/,/,?
Cc1nnc(SCc2nnc(-c3ccccc3Br)o2)s1,.,.,.,.,.
Cc1c(C(c2ccccc2Br)c2c(C)n(C)n(-c3ccccc3)c2=O)c(=O)n(-c2ccccc2)n1C,.,.,.,.,.
COc1ccc(N2CCN(C(=O)c3ccc(F)cc3)CC2)c([N+](=O)[O-])c1,.,.,.,.,20.6µM
CC(C)CNC(=O)c1cccc(NC(=O)COc2ccc([N+](=O)[O-])cc2)c1,13µM,.,.,.,23µM
S=C(NCc1ccc(Cl)cc1)NC1CCN(Cc2ccccc2)CC1,18µM,-92,21µM,23µM,16µM
COc1ccc(C(CNC(=O)c2ccc(C)o2)N2CCOCC2)cc1 (configuration not stated),.,.,.,.,.
CCCCN1C(=O)C(CC(=O)NCC)SC1=Nc1ccccc1 (configuration not stated),.,.,.,.,.
CC1(C)CC(=O)C=C(c2ccc(-c3ccc(S(C)(=O)=O)cc3)cc2)C1=O,21µM,.,.,.,12µM
O=C1CC(SCc2nc3ccccc3[nH]2)C(=O)N1c1cccc(Cl)c1 (configuration not stated),?,.,.,.,13µM
CN1CCN(C(=O)c2ccccc2Nc2ccc(SC(F)F)cc2)CC1,?,.,.,.,16µM
Cc1ccc(C2N(C)C(=O)c3ccccc3N2C)cc1 (configuration not stated),.,.,?,?,20.6µM
Cc1ccccc1C(=O)N1CCC(n2nccc2NC(=O)CCOc2ccccc2)CC1,?,.,.,.,.
Cc1cc(-c2csc(N)n2)c(C)n1CCc1ccccc1,23µM,.,.,.,?
COc1cccc(NC(=O)Cn2cc(C(=O)c3ccc(F)cc3)c(=O)c3cc(OC)ccc32)c1,.,/,/,/,.
CCN=C1S/C(=C\c2ccc(OCC)c(OC)c2)C(=O)N1CC,?,-50.9,.,.,20.6µM
CCOC(=O)c1sc(NC(=O)c2cccs2)cc1C,?,?,?,.,?
Cc1ccc(NS(=O)(=O)c2c(C)nc3sc(C)c(C)n3c2=O)cc1F,11.6µM,/,/,/,14.6µM
CN(C)c1ccc(C(c2ccc(N(C)C)cc2)C(O)c2ccccc2)cc1 (configuration not stated),?,-55,.,.,?
COc1ccc(C(CNC(=O)CCNS(=O)(=O)c2ccccc2C(F)(F)F)N2CCOCC2)cc1 (configuration not stated),.,.,.,.,.
Cc1ccc(SCCNC(=O)c2ccc(C)c(S(=O)(=O)Nc3cccc(C)c3)c2)cc1,?,-57,?,?,.
CCc1nc2ccc(C(=O)N3CCN(C(=O)c4ccco4)CC3)cn2c1N(C)Cc1nccs1,.,.,.,.,.
CC(NC(=S)NNS(=O)(=O)c1cccc([N+](=O)[O-])c1)c1ccccc1 (configuration not stated),.,.,.,.,.
SMILES,TDP1 cell CPT,IL1B secr inh,HT1080 IDH1KD tx,HT1080-NT tox,TDP1 cell noCPT
COCCCNC(=O)C1CCN(c2nnc(-n3cccc3CNc3ccc(C)cc3)s2)CC1,.,/,/,/,.
CCOc1ccc(NC(=O)CN(C)C(=O)c2cc(-c3ccncc3)nc3ccccc23)cc1OCC,?,.,.,.,16µM
CCN(CC)S(=O)(=O)c1cccc(C(=O)NNC(=O)c2ccc3[nH]c(=O)c(=O)[nH]c3c2)c1,.,.,.,.,.
S=C(N/N=C/c1ccc(Cl)cc1)N1CCOCC1,0.0092µM,.,.,.,0.0184µM
O=C(NC1CC1)[C@@H]1C[C@@H](Sc2nc3ccccc3[nH]2)CN1CC1CCCCC1,.[9.04 µM],/,/,/,?
Cc1ccccc1NC(=O)CCn1nc(-c2ccc(Cl)cc2)c2ccccc2c1=O,?,/,/,/,.
CN1C(=O)C(C)(C)c2cc(S(=O)(=O)N3CCN(c4ccccc4)CC3)ccc21,?,.,.,.,?
Cc1ccc(CSC2=CS(=O)(=O)c3ccccc3N2)cc1,?,.,.,.,?
CCC1CCc2nc3sc(C(=O)Nc4cccc(C(F)(F)F)c4)c(N)c3cc2C1 (configuration not stated),?,/,/,/,18.4µM
O=[N+]([O-])c1cnccc1-n1nnc2ccccc21,16µM,-116,?,?,18µM
Cc1ccccc1CNC(=O)c1ccc(Cn2c(SCc3cccc(F)c3)nc3cccnc32)cc1,14.6µM,/,/,/,14.6µM
O=C(C[C@H]1C/C=C\CC[C@H](Cc2ccc(F)cc2)C(=O)OC[C@H]2CCCN2C1=O)N[C@H](CO)Cc1ccccc1,23µM,.,.,.,21µM
Cc1noc(C)c1-c1ccc(C(=O)NCCN2CCOCC2)c2occc12,?,.,.,.,29µM
CCCCNC(=O)C[C@@H]1C[C@@]2(C(=O)OC)CCCCC=C2N(CCC2=CCCCC2)C1=O,?,?,.,.,18.4µM
O=C(N/N=C/c1cccc(Oc2ccc([N+](=O)[O-])cc2[N+](=O)[O-])c1)c1cncc(Br)c1,?,.,11µM,?,18µM
CCn1c(=O)cc(SCC(=O)NCCc2cc(OC)ccc2OC)c2ccccc21,21µM,/,/,/,21µM
CCCNC(=S)Nc1ccccc1,.,.,.,.,.
O=C(O)COc1ccccc1/C=N/NC(=O)CSc1nnc(SCc2cccc3ccccc23)s1,.,.,.,.,?
O=C(c1ccco1)N1CCN(c2ncnc3scc(-c4ccc(F)cc4)c23)CC1,?,.,?,?,?
CCN(CC)CCNC(=O)c1c2c(nc3ccccc13)C(=O)N(C1CCCCC1)C2,.,/,/,/,.
CC1CCN(c2ccccc2NC(=S)NC(=O)c2ccc(-c3cccc([N+](=O)[O-])c3)o2)CC1,?,.,.,.,?
CCOc1ccc(NC(=O)CN(C)C(=O)c2cn(-c3ccccc3)nc2-c2cccs2)cc1OCC,18µM,.,.,.,?
CSc1ccccc1NC(=O)CO/N=C(\C)c1cc2ccccc2o1,?,?,.,.,?
CC1CCN(C(=O)CSc2nnc(Cc3cc(=O)[nH]c(=O)[nH]3)n2-c2ccc(Cl)cc2)CC1,.,.,.,.,.
O=C(NC(c1ccccc1)C(Cl)Cl)c1ccccc1 (configuration not stated),.,.,.,.,.
Cc1c(NC(=O)c2ccc(Br)o2)cccc1-c1nc2ccccc2o1,26µM,/,/,/,23µM
CSc1ccc(CCNC(=O)Cn2ccc3cc(S(=O)(=O)N4CCCCCC4)ccc32)cc1,15µM,/,/,/,?
Cc1ccc(CS(=O)Cc2ccc(C(=O)NC3CCCC(C)C3C)o2)cc1 (configuration not stated),21µM,.,.,.,?
COCCNC(=O)C1(C)CCCN(C(=O)c2cccc(C(F)(F)F)c2)C1 (configuration not stated),.,.,.,.,.
CCC1(C)CC(=O)c2c(ccc3oc(C(=O)NCc4ccccc4)c(C)c23)O1 (configuration not stated),29.1µM,/,/,/,16.4µM

# High-throughput results as filed in PubChem BioAssay.
